PubChem BioAssay AID687001 (Broad Institute, 2013)
Entries with a potency or affinity are not part of this list.

The compounds below were run against Protein S100-A4 (Homo sapiens) (UniProt P26447) (assay: human S100A4 peptide interaction inhibition curves – biochemical, fluorescence polarization, cherry-picked hits, dose response (AID 687001;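 further: 0% = DMSO neutral control wells and -100% = TFP positive control wells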)). Conditions: FP, S100A4/TAMRA-myosin IIA peptide binding; series mostly up to 11 µM; activity change, negative = inhibition: at the top concentration;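 active means signal-lowering compounds whose fitted half-maximal concentration is at or below twice the top tested dose in every run; inconclusive means runs disagree, flat 30 to 70% inhibition, or poor curve fit; inactive means the rest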.
Chain of Protein S100-A4 (Homo sapiens) (P26447 whole entry, looked up): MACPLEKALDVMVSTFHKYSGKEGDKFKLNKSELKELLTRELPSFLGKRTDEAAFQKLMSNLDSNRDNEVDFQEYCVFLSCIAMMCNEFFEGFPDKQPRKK

Activity change, negative = inhibition, inactive:
O=C(Nc1ccc2c(c1)OCO2)N[C@@H]1CC[C@@H](CCNC(=O)C2CCCC2)O[C@H]1CO -2.33%
CCCCNC(=O)CNC(=S)N(CCCN1CCOCC1)Cc1cccs1 -2.25%
Cc1ccc(CNC(=O)c2[nH]c(C(F)(F)F)nc2-c2ccccc2)cc1 -0.469%
O=Cc1ccc(N2N=C(c3ccccc3)CC2c2ccccc2)cc1 (centres undefined) -2.17%
C[C@@H]1CN([C@H](C)CO)C(=O)c2cc(NS(=O)(=O)c3ccc(F)cc3)ccc2O[C@@H](C)CCCCO[C@@H]1CN(C)C(=O)NC1CCCCC1 14%
CCC1(CC)NC(=O)N(CC(=O)Nc2ccc(C)cc2C)C1=O -2.97%
Cc1cccc(NS(=O)(=O)c2c(C(=O)N3CCOCC3)c(C)n(C)c2C)c1C -2.74%
CSc1cccc(NC(=O)C2CCN(S(=O)(=O)c3ccc4c(c3)NC(=O)CO4)CC2)c1 4.28%
C[C@@H](NC(=O)C[C@@H]1CC[C@H](NC(=O)C2CCC2)[C@H](CO)O1)c1ccccc1 0.215%
COc1ccccc1[C@H]1C(c2ccc(F)cc2)=NN(c2ccccc2)[C@@H]1CO 12.9%
Cc1cc(OCC(=O)NCCc2c[nH]c3ccccc23)c2c(C)cc(=O)oc2c1 -1.62%
Cc1cc(C)c(NC(=O)CNC(=O)COC(=O)/C=C/c2cccs2)c(C)c1 -28.4% [at 5.6 µM]
CCC(=O)N1C[C@H](C)[C@@H](OC)CN(C)C(=O)c2ccc(NC(=O)Nc3ccccc3)cc2OC[C@H]1C 2.16%
NC(=O)c1nsc(C(=O)N(c2ccccc2F)C(C(=O)NCc2ccccc2)c2ccc(O)cc2)c1N (centres undefined) 4.16%
C[C@H](CO)N1C[C@H](C)[C@H](CN(C)Cc2ccccc2)Oc2c(NC(=O)CCCCCC(=O)Nc3ccccc3N)cccc2C1=O 10.4%
Cc1sc2nc(SCC(=O)N3CCOCC3)[nH]c(=O)c2c1-c1ccccc1 67.9% [at 5.6 µM]
CO[C@H]1CN(C)C(=O)c2ccc(NS(=O)(=O)c3ccccc3)cc2OC[C@H](C)N(Cc2cccnc2)C[C@@H]1C 0.753%
Cc1ccc(CN2C(=O)CSCC2(C)C(=O)Nc2c(C)cccc2C)cc1 (centres undefined) 2.37%
Cc1cccc(C)c1NC(=O)CN1CCN(c2ccc(C(F)(F)F)cn2)CC1 0.019%
O=C(NCc1ccccc1)c1cc(C2CCCCN2S(=O)(=O)c2ccccc2)on1 (centres undefined) -4.47%
CCN1CCN(c2ccc(N3CCN(S(=O)(=O)c4ccc(C)c([N+](=O)[O-])c4)CC3)nn2)CC1 -5.16%
COC(=O)c1ccc2c(=O)n(CCN3CCOCC3)c(SCC(=O)Nc3ccccc3Cl)nc2c1 -4.05%
CN(C)c1ccc(/C=C(\C#N)C(=O)OCC(=O)N(C)C2CCS(=O)(=O)C2)cc1 (centres undefined) 128% [at 2.6 µM]
COc1ccc(Cl)cc1Cn1c(C)c(C(=O)NCc2ccc(C#N)cc2)sc1=O 3.83%
CCOc1ccccc1N 0.398%
O=C(Nc1cc(Cl)ccc1O)C1CC(c2c(F)cccc2Cl)=NO1 (centres undefined) 22.2%
Cn1c2ccccc2c(=O)c2ccc(C#Cc3ccc(N)cc3)cc21 35.4%
COc1cccc(NC(=O)N(C)C[C@@H]2OCc3ccccc3-c3c(n(C)c4ccccc34)C(=O)N([C@@H](C)CO)C[C@@H]2C)c1 3.35%
Cc1ccccc1OCC(=O)Nc1ccc(S(=O)(=O)N2CCCC2)cc1 7.83%
COc1ccc(CN(C)C[C@H]2Oc3c(NC(=O)NC(C)C)cccc3C(=O)N([C@H](C)CO)C[C@H]2C)cc1 -3.85%
C[C@@H]1CN([C@H](C)CO)S(=O)(=O)c2ccc(C3=CCCCC3)cc2O[C@@H]1CN(C)Cc1ccccc1 0.007%
CN1C(=O)c2cc(NC(=O)c3ccccc3Cl)ccc2OC[C@@H]2O[C@@H](CC(=O)NCC(F)(F)F)CC[C@H]21 6.99%
Cc1cccn2c(=O)c3cc(C(=O)NC4CCCCCC4)sc3nc12 2.25%
O=C(CSc1n[nH]c(-c2ccc(Br)cc2)n1)NC1CCCC1 7.31%
O=C1[C@H]2[C@@H](c3ccc(F)cc3)N3C(=O)N(c4cccc(Br)c4)C(=O)[C@@]3(Cc3ccccc3)[C@H]2C(=O)N1C1CCCCC1 -1.44%
C[C@@H]1CN([C@@H](C)CO)C(=O)c2cc(NC(=O)C3CC3)ccc2O[C@@H]1CN(C)Cc1ccc(Cl)c(Cl)c1 -3.49%
Cn1cc(SCC(=O)NC2CCCC2)c2ccccc21 -2.12%
O=C(Nc1nnc(S(=O)(=O)N2CCN(c3ccc(F)cc3)CC2)s1)c1ccccc1 2.56%
Cc1ccc(C(=O)N2CCCC(CCC(=O)N3CCN(c4ccccn4)CC3)C2)cc1 (centres undefined) 3.63%
